A short description of assay [1]: liver-stage malaria parasite growth inhibition, primary screen, cell-based, HepG2, luciferase luminescence, HepG2 viability (AID 624349; in the data active = parasite load remaining mostly below about 12%, no sharp cut-off; inactive = mostly above about 10%;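 note: 100% = mean of DMSO negative control wells on the same plate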). Conditions: P. berghei liver stage in HepG2, luciferase luminescence, concentration not given here; parasite load remaining: stronger effect = lower value; viability: measured here: HepG2 viability without parasites.
Assay [2] is described as follows: stimulators of insulin release from INS-1E, primary screen, cell-based, 5 mM glucose, NPC library (AID 1117329;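 active = compound raises insulin release from rat beta cells at 5 mM glucose, no numeric limit stated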). Conditions: rat INS-1E insulin secretion, at 10 µM, stronger effect = higher value.
Assay [3] can be described thus: growth inhibition of GSK3B-pretreated HCT116 cells – cell-based, CellTiter-Glo, 0.2 to 20 µM (AID 1117336;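 active = compounds lowering colon cancer cell viability after pretreatment blocking the GSK3B kinase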). Conditions: HCT116 viability after GSK3B inhibitor, at 20 µM, stronger effect = higher value. A general note: ATP-based viability assays read luminescence as a measure of living cells.
A short description of assay [4]: inhibition of endothelial tube formation, primary screen, imaging, VEGF stimulated, CD31 staining, tube area, NPC library (AID 1117340;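 active = compound that reduces growth-factor-driven endothelial tube area in a mixed cell culture, no cutoff stated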). The conditions noted are these: VEGF-stimulated ADSC/ECFC co-culture, at 10 µM, stronger effect = higher value.
A short description of assay [5]: glucagon-like peptide 1 release enhancers, primary assay, NCI-H716 cell line, NPC library (AID 1117341;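 active = compound raises GLP1 secretion from the human gut endocrine cells, with no numeric limit stated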). The conditions noted are these: NCI-H716 cells, at 10 µM, stronger effect = higher value.
The nature of assay [6]: HCT116 colon cancer cell growth inhibition, primary screen, CellTiter-Glo luminescence, NPC library (AID 1117342;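 active = compounds that lower survival of HCT116 colon cancer cells in the luminescence readout, no numeric limit stated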). Conditions: at 20 µM (top of the series).
A short description of assay [7]: CellTiter-Glo luminescent readout of SW480 viability loss, NPC library primary (AID 1117343;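 active = compounds that lower viability of the colon cancer cells in the luminescence readout, with no numeric limit stated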). The conditions noted are these: CellTiter-Glo luminescence; at 20 µM (top of the series) unless noted.
Assay [8] is described as follows: decreased DLD-1 cellular survival, CellTiter-Glo luminescent readout, NPC compound collection, primary HTS (AID 1117346;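 active = compounds that lower survival of DLD-1 colon cancer cells in the luminescence readout, no cutoff given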). Conditions: DLD-1 viability, CellTiter-Glo luminescence; at 20 µM (top of the series).
Assay [9] in a line: sensitizers of A549 cells to miR-34 induction, primary screen, imaging, A549 dox-inducible miR-34, nuclei and caspase counts (AID 1347080;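 active = compounds whose cell count with miR-34 switched on is under 0.7 times the count with it off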). The conditions noted are these: A549 miR-34 inducible, Hoechst nuclei count, 48 h.
The nature of assay [10]: survival rescue of mitochondrial mutant cells in low glucose, primary screen, MELAS cybrids, Rieske KO mouse fibroblasts, CellTiter-Glo (AID 1508586).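 Note: z relative to plate mean and SD of compound and empty wells.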
A short description of assay [11]: viability rescue of complex I mutant cybrids, primary screen, cell-based, galactose medium, ATP luminescence (AID 1645843;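 active = z-score of at least 1.8 in each of two replicates, scored against plate mean and spread of sample wells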;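 note: positive z means more ATP and so rescue of galactose-driven cybrid death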). The conditions noted are these: complex I mutant cybrid cells, 72 h, stronger effect = higher value.
In assay [12] the target is 6-phosphogluconate dehydrogenase, decarboxylating (Homo sapiens) (UniProt P52209). The assay is described as follows: 6PGD enzyme inhibitors, primary screen, biochemical, human, recombinant enzyme, NADPH absorbance (AID 1159550;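 active = at least 20% inhibition of 6-phosphogluconate dehydrogenase activity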). The conditions noted are these: recombinant 6PGD, NADPH absorbance 341 nm; at 10 µM; stronger effect = higher value.
In assay [13] the test system is Hepatitis C virus NS3 helicase. The assay is described as follows: HCV NS3 helicase inhibitors, primary screen, biochemical, fluorescence polarization, NIH Clinical Collection (AID 743270; call rule not given here). Conditions: NS3 helicase binding to Cy5-dT15 DNA, stronger effect = higher value, concentration not given here. (In fluorescence polarisation assays a small probe gives low polarisation when free and higher when bound to something large.)

The nature of assay [14]: modulation of C. elegans fzo-1 (AID 1259413; call rule not given here;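 note: fzo-1 mutant C. elegans worms in liquid wells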). The conditions noted are these: C. elegans fzo-1 modulator screen, mean read-out; stronger effect = higher value.
The nature of assay [15]: differential killing of epithelial or mesenchymal cells, primary screen, imaging, PC-3E GFP, TEM4-18 mCherry, co-culture (AID 1345086;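 active = compounds killing one labelled cell type while sparing the other, by normalised counts and ratio limits, not self-fluorescent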;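 for all read-outs here: cells exposed to compound for 72 h before imaging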;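 for red/green cell ratio (normalised): normalised mesenchymal count divided by normalised epithelial count so high means epithelial killing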). Conditions: imaging cell counts, at 1 µM; for red/green cell ratio (normalised): actives lie on both sides, counts scaled to control wells, 1 = unselective.
Assay [16] deals with NAD(+) hydrolase SARM1 (Homo sapiens) (UniProt Q6SZW1). Nature of the assay: SARM1 TIR NADase inhibitors, cell lysate, NAD-Glo luminescence (AID 1508614;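 active = compound whose remaining NAD level is above about 45 nM, limit read from the data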;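 note: higher remaining NAD means stronger inhibition of SARM1 NADase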). The conditions noted are these: SAM-TIR HEK293T lysate NADase, at 1 µM, stronger effect = higher value.
Assay [17] concerns the target Mitogen-activated protein kinase 7 (Homo sapiens) (UniProt Q13164). Nature of the assay: ERK5 transactivation activators in reporter cells, primary screen, cell-based, HTS (AID 1508626;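 active = luciferase signal above three times the same-plate solvent-only control wells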;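 note: luciferase driven by Gal4-ERK5 fusion binding five Gal4 sites before minimal TATA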). The conditions noted are these: HeLa Gal4-ERK5 transactivation, 18 h, at 5 µM, stronger effect = higher value.
[18] abbreviates: stronger effect = lower value, cell number ratio, induced over uninduced.
Where [19] appears, read: measured here: relative caspase fold change +Dox/-Dox.
The mark [20] stands for this setting: measured here: total cells with miR-34 induction, stronger effect = lower value.
Setting [21] is: measured here: total cells without miR-34 induction.
[22] abbreviates: MELAS cybrid survival, CellTiter-Glo 48 h, stronger effect = higher value.
Where [23] appears, read: Rieske KO mouse fibroblast survival, CellTiter-Glo 72 h.
[24] abbreviates: measured here: epithelial PC-3E GFP cell survival.
Where [25] appears, read: measured here: mesenchymal TEM4-18 mCherry cell survival.

Where “and” joins values, the source holds several entries; their conditions need not be identical. Equal values may be shown once. Calls of active or inactive are those of the source.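 Rule for the calls, unless noted: active = mean z-score across replicates of 1.96 or higher in either the MELAS or the Rieske mutant cell line; inactive = the rest.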

Chain of 6-phosphogluconate dehydrogenase, decarboxylating (Homo sapiens) (P52209 whole entry, looked up): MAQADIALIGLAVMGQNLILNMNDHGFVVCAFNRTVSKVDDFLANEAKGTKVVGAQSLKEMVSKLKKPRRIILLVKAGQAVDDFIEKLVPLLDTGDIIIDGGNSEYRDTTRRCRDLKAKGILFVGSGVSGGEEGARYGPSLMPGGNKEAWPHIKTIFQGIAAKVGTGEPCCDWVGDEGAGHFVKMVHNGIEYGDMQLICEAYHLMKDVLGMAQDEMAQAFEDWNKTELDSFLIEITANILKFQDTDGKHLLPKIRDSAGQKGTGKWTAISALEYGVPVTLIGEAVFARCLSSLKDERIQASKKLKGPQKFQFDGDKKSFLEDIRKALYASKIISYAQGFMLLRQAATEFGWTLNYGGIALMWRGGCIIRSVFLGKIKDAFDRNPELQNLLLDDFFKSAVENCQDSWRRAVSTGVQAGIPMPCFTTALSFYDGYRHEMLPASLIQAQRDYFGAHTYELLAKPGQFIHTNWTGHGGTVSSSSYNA
Chain of Mitogen-activated protein kinase 7 (Homo sapiens) (Q13164 whole entry, looked up, the tested form may be a part): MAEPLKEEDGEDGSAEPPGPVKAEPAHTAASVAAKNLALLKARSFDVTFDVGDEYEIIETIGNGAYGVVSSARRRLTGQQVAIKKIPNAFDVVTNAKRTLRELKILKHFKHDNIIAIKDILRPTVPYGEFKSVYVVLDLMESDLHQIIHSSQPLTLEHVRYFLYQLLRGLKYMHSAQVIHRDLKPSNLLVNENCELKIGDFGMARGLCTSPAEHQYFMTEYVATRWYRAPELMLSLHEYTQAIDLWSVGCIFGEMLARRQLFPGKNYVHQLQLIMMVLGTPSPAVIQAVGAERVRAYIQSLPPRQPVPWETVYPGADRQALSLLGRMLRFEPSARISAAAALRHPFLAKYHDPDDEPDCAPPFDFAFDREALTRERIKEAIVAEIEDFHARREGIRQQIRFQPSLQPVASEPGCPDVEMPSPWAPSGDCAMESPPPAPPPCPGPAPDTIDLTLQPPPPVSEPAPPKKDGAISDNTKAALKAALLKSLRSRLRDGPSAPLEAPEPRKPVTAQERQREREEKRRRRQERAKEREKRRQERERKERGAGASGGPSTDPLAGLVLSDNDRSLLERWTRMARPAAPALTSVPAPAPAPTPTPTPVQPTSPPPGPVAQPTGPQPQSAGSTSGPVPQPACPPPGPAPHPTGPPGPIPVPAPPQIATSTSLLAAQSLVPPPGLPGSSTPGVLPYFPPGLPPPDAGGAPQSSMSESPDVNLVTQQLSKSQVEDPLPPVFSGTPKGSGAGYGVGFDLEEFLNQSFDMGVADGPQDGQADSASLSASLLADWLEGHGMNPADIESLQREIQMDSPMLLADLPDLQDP
Chain of NAD(+) hydrolase SARM1 (Homo sapiens) (Q6SZW1 whole entry, looked up, the tested form may be a part): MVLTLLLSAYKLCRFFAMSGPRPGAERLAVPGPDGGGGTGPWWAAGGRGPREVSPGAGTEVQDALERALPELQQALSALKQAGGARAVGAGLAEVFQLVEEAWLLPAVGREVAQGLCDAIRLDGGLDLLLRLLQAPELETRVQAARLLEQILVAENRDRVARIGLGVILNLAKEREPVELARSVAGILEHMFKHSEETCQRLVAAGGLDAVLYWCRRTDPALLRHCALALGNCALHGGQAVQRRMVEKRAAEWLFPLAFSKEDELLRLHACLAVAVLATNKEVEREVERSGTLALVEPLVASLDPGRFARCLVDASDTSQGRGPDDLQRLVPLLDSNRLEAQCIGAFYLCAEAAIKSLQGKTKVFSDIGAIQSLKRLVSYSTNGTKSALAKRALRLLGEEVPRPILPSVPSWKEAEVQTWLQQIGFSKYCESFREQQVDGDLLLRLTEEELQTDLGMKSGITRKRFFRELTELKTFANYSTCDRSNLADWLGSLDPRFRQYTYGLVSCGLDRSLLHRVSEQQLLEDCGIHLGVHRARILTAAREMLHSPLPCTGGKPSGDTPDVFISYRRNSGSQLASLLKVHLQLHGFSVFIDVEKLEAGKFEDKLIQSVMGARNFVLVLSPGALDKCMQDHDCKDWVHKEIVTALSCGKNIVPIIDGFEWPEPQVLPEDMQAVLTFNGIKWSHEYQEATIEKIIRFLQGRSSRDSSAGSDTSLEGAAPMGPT

Consider `C[C@@H](O[C@H]1OCCN(Cc2n[nH]c(=O)[nH]2)[C@H]1c1ccc(F)cc1)c1cc(C(F)(F)F)cc(C(F)(F)F)c1`, for which the parasite load remaining in assay [1] is 26.3% (inactive). The viability – broadly, a read-out of living cells in per cent, often relative to untreated cells – in assay [1] stood at 67.5%. Moreover, in [2], the insulin secretion stimulation is 1.6% (inactive). Further, the viability decrease in [3] was 99% (active). For the same molecule, the tube area decrease in [4] is 108% (active). For the same molecule, the GLP1 secretion stimulation in [5] was -2.9% (inactive). Further, the inhibition of viability in assay [6] is 97.5% (active). The values for the viability decrease (inhibition) in assay [7] and in [8] were 102% (active) and 100% (active), respectively. For the same molecule, the fold change in assay [9] (setting [18]) was 0.959 (inactive); in assay [9] (setting [19]) it was 1.18. Besides, the values for the cell count in [9] (setting [20]) and in [9] (setting [21]) were 9050 and 9430, respectively. For the same molecule, the z-score in [10] (setting [22]) is 0.822 and 0.307 (inactive); in [10] (setting [23]), 2.09 and 0.201; in [11] it was -0.16 (inactive).
`COc1ccc(C2COc3cc(O)ccc3C2)c(OC)c1O` (stereo not drawn): in assay [12], the inhibition (usually the relative decrease from the control value, in per cent) was 1.81% (inactive).
As to `CC(C)(C(=O)O)c1ccc(C(O)CCCN2CCC(C(O)(c3ccccc3)c3ccccc3)CC2)cc1` (stereo not drawn), the parasite load remaining in assay [1] was 72.9% (inactive) and 85.2% (inactive) and 65.9% (inactive). Also, the viability in [1] was 89.9% and 71.9% and 128%. For the same molecule, the inhibition in assay [13] is -4.09% (inactive). In assay [2], the insulin secretion stimulation was 2.1% (inactive). Also, in assay [3], the viability decrease is 1.3% (inactive). In addition, the tube area decrease in assay [4] was -20.5% (inactive). For the same molecule, in [5], the GLP1 secretion stimulation is -2.2% (inactive). The inhibition of viability in assay [6] was -3.77% (inactive). Also, the figures for the viability decrease (inhibition) in assay [7] and in assay [8] were 33.1% (inactive) and -0.4% (inactive), respectively. In addition, the mean signal in [14] was 241 (inactive). Moreover, the red/green cell ratio (normalised) in assay [15] is 1.14 (inactive). Besides, the normalised cell number in assay [15] (setting [24]) is 0.92; in assay [15] (setting [25]) it was 1.05. Besides, the z-score is -0.235 (inactive) and -0.763 (inactive) in assay [10] (setting [22]); -0.15 and -0.362 in assay [10] (setting [23]); 0.205 (inactive) and 1.1 (inactive) and -0.085 (inactive) in assay [11]. Also, the remaining NAD in assay [16] is 10 nM (inactive). For the same molecule, the luciferase signal in [17] is 40 AU (inactive).
As to `C=C(C)/C=C1/C=CC(=O)C(C)=C1`, in assay [12], the inhibition was -4.6% (inactive).
Still for that read-out and setting: the figure for `C=C[C@@H]1CN2CC[C@@H]1C[C@@H]2[C@@H](O)c1ccnc2ccc(OC)cc12` is 8.78% (inactive).
Turning to `O=C(O)c1cn(C2CC2)c2cc(N3CCNCC3)c(F)cc2c1=O`, the insulin secretion stimulation in [2] is -0.6% (inactive). Further, the viability decrease in assay [3] was -4.5% (inactive). Further, in [4], the tube area decrease is -29.4% (inactive). Also, the GLP1 secretion stimulation in [5] is 1.9% (inactive). Besides, the inhibition of viability in assay [6] was 8.6% (inactive). Besides, the viability decrease (inhibition) is 12.3% (inactive) in assay [7] and -5% (inactive) in assay [8]. Moreover, in assay [12], the inhibition is -0.391% (inactive). In addition, the red/green cell ratio (normalised) in assay [15] is 1.14 (inactive) and 1.04 (inactive). Further, the normalised cell number in [15] (setting [24]) is 1.04 and 1.24; in [15] (setting [25]) it was 1.18 and 1.28. Besides, the fold change in assay [9] (setting [18]) was 0.89 (inactive) and 0.772 (inactive) and 0.838 (inactive); in [9] (setting [19]), 1.27 and 3.9 and 0.85. The cell count in [9] (setting [20]) is 9200 and 10000 and 9070; in [9] (setting [21]), 10300 and 13000 and 10800. The z-score in assay [10] (setting [22]) was -0.333 (inactive) and -0.308 (inactive); in [10] (setting [23]), -3.38 and -1.41; in [11], 0.01 (inactive). Further, the remaining NAD in assay [16] is 10 nM (inactive). The luciferase signal in [17] was 76 AU (inactive).

For the origin of these results see PubChem BioAssay.
